43 molecules from ChEMBL document CHEMBL4888484, “Replenishing the malaria drug discovery pipeline: Screening and hit evaluation of the MMV Hit Generation Library 1 (HGL1) against asexual blood stage Plasmodium falciparum ,using a nano luciferase reporter read-out” (2022) can be followed below.

Screen size: about 150,000 compounds; about 540 (0.36%) showed an effect of 50% or more. The sample holds strong results, similar compounds and a random draw of the others, so the mix is not that of the screen.

The subject of this assay is Plasmodium falciparum. The assay can be described thus: Primary screen in NF54 nanoGlo assay, in single point, at 2uM, 72h; a lower Z score goes with more inhibition. It is filed as functional, Erythrocyte. The following applies: timepoint 72 hour.
Usually % Inhibition stands for the drop in the measured response relative to a control, in per cent. Regarding `CCOCCC1CCN(C(=O)c2cccc(-n3cccn3)n2)CC1`, the “% Inhibition” value was -15% and the Z score was 1.43.

`CC1=NO[C@H](C(=O)NCC2(Cn3ccnc3C)CC2)C1`: the “% Inhibition” value is reported as -4% and the Z score amounted to 0.75.

As for `CC(=O)NCCn1ccnc1-c1ccc(F)c(F)c1F`, the “% Inhibition” value was -9% and the Z score stood at 1.18.

Take `Cc1ccsc1CNc1ccccc1C(=O)NCc1ncc[nH]1`: the “% Inhibition” value was found to be 2% and the Z score is listed as -0.38.

With `COc1ccc(Cl)cc1C(=O)Nc1cc(C2CC2)nn1-c1nc(C)cc(=O)[nH]1`, the “% Inhibition” value worked out at 63% and the Z score is on record as -6.61.

As for `Cn1cnc2c1CCN(C[C@H](O)c1ccccc1Cl)C2`, the “% Inhibition” value came to 0% and the Z score is 0.04.

As for `COc1ccnc(-c2cc(O)cc(CC[C@H]3CCCCN3)c2)n1`, the “% Inhibition” value is listed as -4% and the Z score is on record as 0.49.

In the case of `Cc1c2c(=O)n(-c3nc4ccccc4s3)n(Cc3ccc(F)cc3)c2cc(=O)n1CCCN1CCOCC1`, the “% Inhibition” value amounted to 32% and the Z score is -3.58.

As to `O=C(c1ccc(F)cc1)N1CCC(N2CCS(=O)(=O)CC2)CC1`, the “% Inhibition” value is recorded as -12% and the Z score is on record as 1.04.

For the molecule `COc1ccc(Cl)cc1[C@H](C)NCc1nncn1C1CC1`, the “% Inhibition” value was -13% and the Z score is on record as 2.01.

In the case of `CC(C)c1cc(=O)[nH]c(-n2nc(C3CC3)cc2NC(=O)c2ccc(F)cc2)n1`, the “% Inhibition” value is given as 90% and the Z score is -16.95.

As for `COc1ccc(F)cc1S(=O)(=O)N1CC2(C[C@H](CC(=O)NCC3CC3)CO2)C1`, the “% Inhibition” value was -2% and the Z score is given as 0.34.

`COc1cccc(-c2nc(C)c(C(=O)NC[C@@H]3CCCN4CCCCC34)s2)c1` (stereo partly specified): the “% Inhibition” value was -1% and the Z score is reported as 0.17.

Consider `CN(C)c1ccc(NC(=O)CCCc2ccc3[nH]c(=O)[nH]c3c2)nc1`, for which the “% Inhibition” value is on record as 0% and the Z score was 0.04.

With `O=S(=O)(CCO)c1ccc(NCc2ccc(Cl)s2)cc1`, the “% Inhibition” value turned out to be -5% and the Z score was 0.74.

Consider `Cc1cc(C)cc(NC(=O)C23CCC(C)(C(=O)C2=O)C3(C)C)c1` (stereo unspecified), for which the “% Inhibition” value is listed as 9% and the Z score came out at -1.39.

For the molecule `CCc1cnc(C)nc1N1CCC(N2CC(n3nc(C)cc3C)C2)CC1`, the “% Inhibition” value is 6% and the Z score was determined as -1.11.

For `O=c1[nH]c(=O)n(CCS(=O)(=O)c2ccccc2)cc1Cl`, the “% Inhibition” value is -11% and the Z score is given as 1.09.

Regarding `CCN(C(=O)Cn1cc(-c2ccccc2)c2ncn(CC)c(=O)c21)c1ccccc1`, the “% Inhibition” value is given as 78% and the Z score was -9.77.

For `CN1C(=O)c2ccccc2O[C@H]2CN(Cc3ccccc3)C[C@H]21`, the “% Inhibition” value is -9% and the Z score came out at 1.36.

Consider `COc1ccc(S(=O)(=O)N2CCC(c3cc(N)on3)CC2)cc1Cl`, for which the “% Inhibition” value is listed as 57% and the Z score is -3.68.

For the molecule `CC[C@H]1CCCCCN1C(=O)NCCc1nnc(C)s1`, the “% Inhibition” value is -9% and the Z score was found to be 1.2.

As for `CC(=O)[C@H](C)n1nc(C2CC2)ccc1=O`, the “% Inhibition” value is on record as -17% and the Z score is recorded as 2.21.

On to `Cc1cccn(CC(=O)NCC(=O)Nc2cccnc2)c1=O`, for which the “% Inhibition” value is given as -6% and the Z score is listed as 0.7.

Consider `CNc1ncc(C(=O)N2CCC[C@H](C(=O)c3cc(C)c(OC)c(C)c3)C2)cn1`, for which the “% Inhibition” value was 4% and the Z score is on record as -0.72.

On to `CN1CCN(Cc2cc3cc4c(cc3nc2-c2ccc(Cl)cc2)OCO4)CC1=O`, for which the “% Inhibition” value is on record as 53% and the Z score is recorded as -6.77.

Turning to `COC(=O)[C@H](CN)Oc1ccc(F)cc1`, the “% Inhibition” value amounted to 2% and the Z score is -0.27.

As for `CCS(=O)(=O)Nc1ccnn1[C@@H](C)C1CC1`, the “% Inhibition” value is 3% and the Z score was -0.45.

Take `Nc1nnc(N[C@H]2COc3ccccc32)[nH]1`: the “% Inhibition” value is reported as 0% and the Z score is on record as 0.03.

`O=C1c2ccccc2C(c2ccc(NC(=O)c3cccc4ccccc34)cc2)(c2ccc(NC(=O)c3cccc4ccccc34)cc2)c2ccccc21`: the “% Inhibition” value was 95% and the Z score was -13.49.

For the molecule `NC(=O)CO[C@H]1CCOC[C@H]1NC(=O)c1ccc(Oc2ccccc2)o1`, the “% Inhibition” value was 4% and the Z score was determined as -0.64.

On to `CNC(=O)CCCC(=O)Nc1ccc(Br)cc1O`, for which the “% Inhibition” value is -9% and the Z score is listed as 0.88.

As to `Cc1c(F)cccc1-c1ccc(CNc2cccc(CN3CCC(O)CC3)c2)o1`, the “% Inhibition” value is 8% and the Z score was -0.88.

Regarding `COc1ccc(-c2c(-c3ccc(Cl)cc3)[nH]c3c2c(=O)[nH]c(=O)n3C)cc1`, the “% Inhibition” value is -5% and the Z score was determined as 0.54.

On to `CCOc1ccc(NC(=O)C2CCN(c3c(C(=O)N(CC)CC)cnc4snc(C)c34)CC2)cc1`, for which the “% Inhibition” value came out at 5% and the Z score was -0.93.

`CN(C(=O)C(C)(C)Nc1ncc(C(F)(F)F)cc1Cl)c1ccc(Cl)cc1`: the “% Inhibition” value is recorded as 59% and the Z score is recorded as -7.64.

Consider `O=S(=O)(c1ccccc1)N1CCC(OCCOc2cccnc2)CC1`, for which the “% Inhibition” value is -7% and the Z score is 1.14.

For `O=C1CCCN1[C@H]1CCCN(S(=O)(=O)CC2CCCCC2)CC1`, the “% Inhibition” value is on record as -7% and the Z score is on record as 1.12.

For `O=C(NCCc1ccccc1)NC1CCCC1`, the “% Inhibition” value was -11% and the Z score was found to be 2.11.

In the case of `Cc1nn(-c2ccc(Cl)cc2)cc1-c1noc(C(=O)NC2CCC(C)CC2)n1` (stereo unspecified), the “% Inhibition” value stood at -10% and the Z score is listed as 1.19.

In the case of `CC(=O)N1CCN(C(=O)NCc2cc(F)ccc2C)C[C@@H](O)C1`, the “% Inhibition” value is reported as -9% and the Z score is reported as 0.8.

Turning to `Cc1ccc(-n2nnnc2C2(NC(C)C)CCCC2)cc1`, the “% Inhibition” value is given as -3% and the Z score came to 0.43.

For `Cc1nccn1CC(=O)N[C@@H](C)C1=CCCCC1`, the “% Inhibition” value is listed as 3% and the Z score is -0.38.
